The results in this text go back to PubChem BioAssay AID588342 (National Center for Advancing Translational Sciences (NCATS), 2011).

Screen size: about 360,000 compounds; about 25,000 (6.9%) were called active. Not shown: some 9% with an inconclusive outcome. What follows is part of a selection rich in actives, with near analogues and random picks from the rest. A number with no mark means an inactive call. The call rests on the fitted dose curve; in most records, active means well fitted inhibition curve with a large enough effect; inconclusive means small, poorly fitted or top-dose-only effect; inactive means flat fitted curve, though single readings scatter.
Potency means the concentration at half of the fitted maximal effect.

For the assay, the target named is Luciferin 4-monooxygenase (Photinus pyralis) (UniProt P08659). Description: qHTS profiling assay for firefly luciferase inhibitor/activator using purifed enzyme and Km concentrations of substrates (counterscreen for miR-21 project). Further: nearly all actives have a fitted effect of over 55% in size.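 On activity change, negative = inhibition: plate controls were vehicle for no effect and reference inhibitor for full effect.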 The following applies: purified FLuc, luminescence inhibition; series mostly up to 57.5 µM; activity change, negative = inhibition: at the top concentration. The method in brief: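 Purified P. pyralis luciferase, 10 nM final, with Km-level 10 uM D-luciferin and 10 uM ATP in 50 mM Tris acetate pH 7.5, 10 mM Mg acetate, 0.01% Tween-20, 0.05% BSA; 6-point qHTS titration about 60 µM downward; luminescence read.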
Chain of Luciferin 4-monooxygenase (Photinus pyralis) (P08659 whole entry, looked up): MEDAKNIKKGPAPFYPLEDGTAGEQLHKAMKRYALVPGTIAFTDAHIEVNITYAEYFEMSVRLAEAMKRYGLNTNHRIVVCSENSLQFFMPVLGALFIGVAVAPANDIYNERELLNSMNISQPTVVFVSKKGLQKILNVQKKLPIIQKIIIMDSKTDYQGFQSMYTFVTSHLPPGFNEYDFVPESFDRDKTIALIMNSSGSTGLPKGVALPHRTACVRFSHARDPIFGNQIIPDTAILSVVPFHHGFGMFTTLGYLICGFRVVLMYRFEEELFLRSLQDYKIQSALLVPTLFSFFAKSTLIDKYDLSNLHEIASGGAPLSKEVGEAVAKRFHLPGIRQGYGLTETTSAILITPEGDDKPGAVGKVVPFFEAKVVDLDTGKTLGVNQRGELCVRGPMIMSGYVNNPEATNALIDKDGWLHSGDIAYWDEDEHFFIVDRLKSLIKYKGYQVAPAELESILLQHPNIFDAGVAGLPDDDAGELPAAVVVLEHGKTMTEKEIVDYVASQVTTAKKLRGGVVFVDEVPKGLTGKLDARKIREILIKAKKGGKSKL
Take `CC(C)(C)OC(=O)N1CCC(c2c(C(=O)NCc3ccccn3)cnn2-c2ccc(F)cc2)CC1`: the “activity change, negative = inhibition” value was 0.137%. Same read-out and setting: the result for `CCOc1ccccc1NC(=O)Cn1c2ncccc2c(=O)n1-c1ccc(C)c(C)c1` reads -0.586%. `Cc1nc2ccccn2c(=O)c1NC(=O)c1c(F)cccc1F`: the “activity change, negative = inhibition” value was 3.3%.

As to `CCOC(=O)CN1C(=O)N[C@@H](c2ccc(Br)cc2)C(C(C)=O)=C1C`, the “activity change, negative = inhibition” value was -0.544%.

For the compound `COc1ccc(OC)c(C(O)c2nc3ccccc3n2C)c1` (stereo unspecified), the “activity change, negative = inhibition” value is 1.76%. Consider `O=C(c1ccc(Cl)cc1)n1nc(-c2cccnc2)nc1NCc1ccc(F)cc1`, for which the “activity change, negative = inhibition” value is -0.314%.

As to `O=c1c2c(ncn1Cc1ccccc1)nc1n2CCC1`, the “activity change, negative = inhibition” value is 3.35%. As to `COc1ccc2cc(CNc3ccc(OC)c(OC)c3)c(=O)n(CC(=O)Nc3ccccc3F)c2c1`, the “activity change, negative = inhibition” value is 5.48%.

Consider `COc1ccccc1OCC(=O)OCc1cc(-c2ccco2)on1`, for which the “activity change, negative = inhibition” value was -4.02%. Take `Cc1ccc(CN(C(=O)COc2ccc(Cl)cc2C)C2CCS(=O)(=O)C2)o1` (stereo unspecified): the “activity change, negative = inhibition” value was 4.67%. On to `CC(C)C(NC(=O)c1ccc(Cl)cc1)C(=O)O` (stereo unspecified), for which the “activity change, negative = inhibition” value is -0.225%. Take `Cn1c(=O)c2c(ncn2CC(=O)Nc2cccc(C(F)(F)F)c2)n(C)c1=O`: the “activity change, negative = inhibition” value was 1.3%. Still for that read-out and setting: as for `Cc1sc2ncn(CC(=O)N3CCN(c4ccc(F)cc4)CC3)c(=O)c2c1S(=O)(=O)N1CCN(c2ncccn2)CC1`, the figure is -11.7%. For the compound `CN(c1ccc(C(=O)NCCC2=CCCCC2)cc1)S(C)(=O)=O`, the Potency is 9.53 µM (active). As for `CC(C)CC(=O)NC(=S)NNC(=O)c1cccc([N+](=O)[O-])c1`, the “activity change, negative = inhibition” value is -3.1%. Take `O=C(CN1CCN(C2CCS(=O)(=O)C2)CC1)N1N=C(c2ccc(Cl)cc2)CC1c1ccco1` (stereo unspecified): the “activity change, negative = inhibition” value is 0.655%. `COc1c(Cl)cc(C(=O)N(Cc2ccccc2F)C2CCS(=O)(=O)C2)cc1Cl` (stereo unspecified): the “activity change, negative = inhibition” value was -0.344%.

`CCOC(=O)N1CCN(Cc2nc3cc(NC(C)=O)ccc3n2C)CC1`: the “activity change, negative = inhibition” value is 2.23%.

Consider `CCCNC(=O)CCc1c(C)nc2c(c(C)nn2-c2ccc(C)cc2)c1C`, for which the “activity change, negative = inhibition” value is -1.39%. Consider `Cc1ccccc1N1CC(c2nc3ccccc3[nH]2)CC1=O` (stereo unspecified), for which the “activity change, negative = inhibition” value was -0.236%.

For `COc1cccc(NC(=O)c2nn(C34CC5CC(CC(C5)C3)C4)cc2[N+](=O)[O-])c1`, the “activity change, negative = inhibition” value was -19.1%. The same measure, in the same setting: as for `Cc1cc(C)n2nc(C(=O)Nc3cccc(S(=O)(=O)N4CCOCC4)c3)nc2n1`, the figure is 3.28%. In the case of `CS(=O)(=O)c1ccc2c(c1)SC1=NC(=O)/C(=C/c3ccco3)C(=N)N12`, the Potency is 10.7 µM (active). In the case of `Cc1[nH]c2ccccc2c1SCC(=O)Nc1nccs1`, the Potency is 23.9 µM (active). As to `Cc1cccc(C)c1NC(=O)COC(=O)c1c(C)nn(-c2ccccc2)c1C`, the “activity change, negative = inhibition” value was -19%.

`COC(=O)c1ccccc1NC(=O)c1ccc(COc2ccccc2Cl)o1`: the “activity change, negative = inhibition” value is 0.735%. With `COc1ccc(/C=N/Nc2nc3ccccc3c(=O)[nH]2)cc1`, the Potency was 6.01 µM (active). Regarding `CC(NC(=O)c1cc2c(=O)n3ccccc3nc2n(C(C)C)c1=N)c1ccccc1` (stereo unspecified), the “activity change, negative = inhibition” value is -4.62%. Turning to `O=C(Nc1cccc(-c2nc3ccccc3o2)c1)c1cccc(Br)c1`, the “activity change, negative = inhibition” value was -18.3%. The same measure, in the same setting: as for `COc1ccc2oc(-c3ccc(C)c(NC(=O)c4sc5ccccc5c4Cl)c3)nc2c1`, the figure is -8.93%.

Consider `CCOc1ccc(NC(=O)Nc2cc(C)ccc2OC)cc1`, for which the Potency was 2.69 µM (active). For `CCOC(=O)C1C(=O)C=C(c2ccc(OC)cc2)CC1c1ccco1` (stereo unspecified), the Potency is 13.5 µM (active). In the case of `O=C(COC(=O)c1ccccn1)NNC(=O)c1ccc([N+](=O)[O-])cc1`, the “activity change, negative = inhibition” value is 2.2%. As to `O=c1cc(CSc2ncn[nH]2)[nH]c2ccc(F)cc12`, the “activity change, negative = inhibition” value was 7.8%. Regarding `Cc1c(NS(=O)(=O)c2cc(C(=O)NCCc3ccc(F)cc3)cc(Cl)c2Cl)c(=O)n(-c2ccccc2)n1C`, the “activity change, negative = inhibition” value is 0.627%. `CCOc1ccc(N(CC)S(=O)(=O)N2CCCC(C(=O)Nc3ccc(C(C)=O)cc3)C2)cc1` (stereo unspecified): the “activity change, negative = inhibition” value was 2.45%. Consider `COc1ccc(C/C(C)=N/NC(=O)c2cc(C)oc2C)cc1`, for which the “activity change, negative = inhibition” value was -11.8%. Regarding `Cc1ccc(S(=O)(=O)NC(=O)COc2ccccc2C)cc1`, the “activity change, negative = inhibition” value is -1.45%. In the case of `CC(C(=O)O)n1cnc2sc3c(c2c1=O)CCCC3` (stereo unspecified), the “activity change, negative = inhibition” value is -12.5%. Still for that read-out and setting: as for `COc1ccc(CC2c3cc(OC)c(OC)cc3CC[N+]2(C)CCC(=O)OCCCCCOC(=O)CC[N+]2(C)CCc3cc(OC)c(OC)cc3C2Cc2ccc(OC)c(OC)c2)cc1OC` (stereo unspecified), the figure is 1.46%; as for `O=C(N/N=C/c1cccc(OC(=O)c2ccc([N+](=O)[O-])cc2)c1)c1cccnc1`, 1.89%.

For `CN1CCc2c(sc3c2c(NCc2ccco2)nc2nnnn23)C1`, the “activity change, negative = inhibition” value was 7.24%.

For the compound `CCc1cc(=O)oc2c(C)c(OCC(=O)NCCN3CCOCC3)ccc12`, the “activity change, negative = inhibition” value is 2.46%. The same measure, in the same setting: the result for `CCOC(=O)C1CCCN(C(=O)c2ccc(C)c(S(=O)(=O)N3CCCCC3)c2)C1` (stereo unspecified) reads -3.18%; that for `CCOC(=O)C1(Cc2ccccc2C)CCCN(S(C)(=O)=O)C1` (stereo unspecified), -0.641%. For the compound `COc1ccc2nc(N3CCCC(O)C3)c(C#N)cc2c1` (stereo unspecified), the Potency was 7.57 µM (active).

As to `O=C1CCCc2c1nc(-c1cccc(Cl)c1)n2O`, the “activity change, negative = inhibition” value was -0.28%. As for `Cc1ccc(C2(C)NC(=O)N(CC(=O)Nc3ccccc3C(=O)N3CCCCC3)C2=O)cc1` (stereo unspecified), the “activity change, negative = inhibition” value was 0.472%. Take `COc1ccc(C(=O)CCC(=O)Nc2cccnc2)c(OC)c1`: the “activity change, negative = inhibition” value is -7.14%. As for `O=C(N/N=C/c1c[nH]c2ccccc12)c1ccccc1O`, the Potency was 6.01 µM (active). For the compound `O=C(CN1C(=O)CCn2nc(-c3ccccc3)cc21)NCc1ccccc1`, the “activity change, negative = inhibition” value is 2.85%. On the same count and under the same terms, as for `Cc1ccc(C)c(N2CCN(C(=O)Cn3ncc4c(=O)oc5ccc(C)cc5c43)CC2)c1`, the figure is 2.16%; as for `Cc1ccc(Nc2ccc3cc(S(=O)(=O)N4CCCCC4)ccc3n2)cc1F`, 4.26%.

Turning to `CC(=O)N/N=C/c1cc2c(cc1[N+](=O)[O-])OCO2`, the “activity change, negative = inhibition” value was 0.319%.

Turning to `O=C(CSc1cccc[n+]1[O-])c1ccc(-c2ccccc2)cc1`, the Potency was 19 µM (active). For `O=C(CCNC(=O)c1ccc(Br)cc1)NCC(c1ccco1)N1CCCCC1` (stereo unspecified), the “activity change, negative = inhibition” value is 1.69%. On to `Cc1ccccc1CN1CCN(C(=O)c2cccc(F)c2)CC1`, for which the “activity change, negative = inhibition” value is 4.88%. Regarding `Cc1ccc(N(C(=O)Cc2cccs2)C(C(=O)NCC2CCCO2)c2ccncc2)cc1` (stereo unspecified), the Potency was 16.9 µM (active). As for `N#CCC(=O)NC1CCC(CC2CCC(NC(=O)CC#N)CC2)CC1` (stereo unspecified), the “activity change, negative = inhibition” value was 0.975%.

Turning to `CCOC(=O)c1ccccc1NC(=O)c1sc2nc(-c3ccc(F)cc3)cn2c1C`, the “activity change, negative = inhibition” value was -4.15%.

Regarding `N#CC(=C1SC=CS1)c1nc(-c2ccccc2)cs1`, the Potency is 7.57 µM (active). With `Oc1ccc(N=Cc2c(O)ccc3ccccc23)cc1`, the Potency was 16.9 µM (active). `CCOc1ccc(C(C(=O)NCCOC)N(CCOC)C(=O)CCC(=O)Nc2ccccn2)cc1` (stereo unspecified): the “activity change, negative = inhibition” value is -1.94%. In the case of `O=C(CCn1c(=O)c2ccccc2n(Cc2ccc(Cl)cc2)c1=O)NCc1ccc2c(c1)OCO2`, the “activity change, negative = inhibition” value is -1.28%.

`CN(CC(=O)NCCN1CCOCC1)S(=O)(=O)c1ccc(F)cc1`: the “activity change, negative = inhibition” value is 2.29%.

Regarding `COc1ccc(C(=O)Nc2ccc(C3(C#N)CCCC3)cc2)cc1OC`, the Potency was 10.7 µM (active). On to `COc1ccc(C(=O)CSc2nc(C)cc(C)n2)cc1[N+](=O)[O-]`, for which the “activity change, negative = inhibition” value is -13.8%. Consider `CC(C)Nc1nnc(SC(C)C(=O)N(C)C2CCCCC2)s1` (stereo unspecified), for which the “activity change, negative = inhibition” value is 2.48%. Regarding `Cc1nc(-c2ccccc2)sc1-c1nnc(C2CC2)o1`, the Potency is 15.1 µM (active). Turning to `Cc1cc(C(=O)N2CCN(c3ccccn3)CC2)c(C)o1`, the activity change, negative = inhibition is 3.1% [at 2.3 µM]. Take `CC(Sc1oc(-c2ccco2)nc1S(=O)(=O)c1ccc(Br)cc1)c1ccccc1` (stereo unspecified): the “activity change, negative = inhibition” value is 3.32%.
